Molecules are shown by their SMILES. Results filed as inconclusive are left out. A number with no mark means an inactive call. The source made the active and inactive calls. The call rests on the fitted dose curve; in most records, active means well fitted curve in the direction sought with a large enough effect; inconclusive means small, poorly fitted or top-dose-only effect, or another doubt; inactive means no such curve, though single readings can be large; an effect the other way counts as inactive or inconclusive.

The values below come from PubChem BioAssay (NCATS).

In test [1] the target is Aldehyde dehydrogenase, mitochondrial (Homo sapiens) (UniProt P05091). Nature of the test: qHTS for Inhibitors of the Aldehyde Dehydrogenase Family (ALDH2) Primary screen (AID 2061308).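 Further: plate controls were vehicle for no effect and reference inhibitor for full effect; nearly all actives have a fitted effect of over 55% in size.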 On the technique in general: Quantitative high-throughput screening tests each substance at several concentrations.
Test [2] concerns the target Retinaldehyde dehydrogenase 3 (Homo sapiens) (UniProt P47895). Nature of the test: qHTS for Inhibitors of the Aldehyde Dehydrogenase Family (ALDH1A3) Primary screen (AID 2061315).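 Further: plate controls were DMSO vehicle for no effect and reference inhibitor for full effect.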

For `CC1(C)[C@@H]2CC=C(CO[C@@H]3O[C@H](CO[C@@H]4OC[C@H](O)[C@H](O)[C@H]4O)[C@@H](O)[C@H](O)[C@H]3O)[C@H]1C2`, the Potency result in test [1] and in test [2] was “inactive” each time.
Turning to `CC(=O)N[C@H]1[C@H](O[C@H]2CC[C@@]3(C)C(CC[C@]4(C)C3CC=C3[C@@H]5CC(C)(C)CC[C@]5(C(=O)OC5OCC(O)C(O)C5O)CC[C@]34C)C2(C)C)O[C@H](COC2OC(C)C(O)C(OC3OC(C)C(O)C(O)C3O)C2O)[C@@H](O)[C@@H]1O` (stereo not given in full), the Potency entry in test [1] and in test [2] was “inactive” in each case.
Turning to `CC1=C2C(=O)C=C(CO)[C@@H]2[C@H]2OC(=O)[C@H](C)[C@@H]2[C@@H](O)C1`, the Potency result in test [1] and in test [2] was “inactive” each time.
In the case of `Cc1nccn1CC1CCc2c(c3ccccc3n2C)C1=O` (stereo not given), the Potency entry in test [1] and in test [2] was “inactive” in each case.
For `C[C@@H]1O[C@@H](OC[C@H]2O[C@@H](Oc3cc(O)cc4c3C(=O)C(O)(Cc3ccc(O)cc3)O4)[C@H](O)[C@@H](O)[C@@H]2O)[C@H](O)[C@H](O)[C@H]1O` (stereo not given in full), the Potency entry in test [1] and in test [2] was “inactive” throughout.
`CCNC(=O)[C@@H]1CCCN1C(=O)[C@H](CCCN=C(N)N)NC(=O)[C@H](CC(C)C)NC(=O)[C@@H](C)NC(=O)[C@H](Cc1ccc(O)cc1)NC(=O)[C@H](CO)NC(=O)[C@H](Cc1c[nH]c2ccccc12)NC(=O)[C@H](Cc1cnc[nH]1)NC(=O)[C@@H]1CCC(=O)N1`: the Potency result in test [1] and in test [2] was “inactive” each time.
In the case of `C=C1C[C@H](O)[C@@H](O)[C@@]2(C)C1[C@@H](O)[C@H]1OC(=O)C3[C@@H](C)[C@@H](O)[C@H](O)C2[C@]31C` (stereo not given in full), the Potency result in test [1] and in test [2] was “inactive” each time.
Take `CC(=O)O[C@@H]1C(=O)C(C)=C(CCC(C)CC(=O)O)[C@@]2(C)CCCC(C)(C)C12` (stereo not given in full): the Potency result in test [1] and in test [2] was “inactive” in each case.
Regarding `CC/C=C\CC1C(CC(=O)O)CCC1OC1OC(CO)C(O)C(O)C1O` (stereo not given), the Potency result in test [1] and in test [2] was “inactive” each time.
Take `C=C1C(O[C@@H]2O[C@H](CO)[C@@H](O)[C@H](O)[C@@H]2O)CC2C(C)(C)C(O)CCC2(C)C1CC/C(C)=C\CO` (stereo not given in full): the Potency entry in test [1] and in test [2] was “inactive” throughout.
Regarding `C[C@@]1(C(=O)O)CCC[C@@]2(C)C3=CC[C@H]4C[C@@]3(CC[C@H]12)CC4(O)CO` (stereo not given in full), the Potency entry in test [1] and in test [2] was “inactive” each time.
Turning to `CC(C)C(=O)O[C@@H]1[C@@H](O)[C@@H](O[C@H]2O[C@H](CO)[C@@H](O)[C@H](O)[C@H]2O)O[C@H](CO)[C@H]1O`, the Potency entry in test [1] and in test [2] was “inactive” each time.
Regarding `CC1(C)CC2C(C1)C1(C)CCC13OC3(CO)C2O` (stereo not given), the Potency entry in test [1] and in test [2] was “inactive” in each case.
For `CCCC(=O)NCCc1csc(-c2ccc(Cl)cc2)n1`, the Potency entry in test [1] and in test [2] was “inactive” in each case.
In the case of `O=[N+]([O-])c1ccc(Oc2ccc3c(c2)CCC(c2ccccc2)O3)nc1` (stereo not given), the Potency result in test [1] and in test [2] was “inactive” throughout.
On to `CC(C)=CCCC1(C)Oc2cc3c(c4c2C2C(O4)C(C)(O)CCC21)CN(C(CCC(=O)O)C(=O)O)C3=O` (stereo not given), for which the Potency result in test [1] and in test [2] was “inactive” each time.
In the case of `C=CC[C@]12C[C@@H](OC)C(=O)C(OC)=C1O[C@@H](c1cc(OC)c3c(c1)OCO3)[C@@H]2C`, the Potency result in test [1] and in test [2] was “inactive” throughout.
`CCn1cc(NC(=S)Nc2cc(Cl)ccc2OC)c(C(N)=O)n1`: the Potency entry in test [1] and in test [2] was “inactive” in each case.
In the case of `C/C=C/C=C/C=C/C(=O)O[C@@H]1C=C(CO)C(O)(C(=O)O)[C@@]2(C)CCCC(C)(C)[C@H]12` (stereo not given in full), the Potency entry in test [1] and in test [2] was “inactive” throughout.
Regarding `CC(=O)[C@@H]1CC[C@]2(C(=O)O)CC[C@]3(C)C(CCC4[C@@]5(C)CC[C@H](O)C(C)(C)C5CC[C@]43C)C12` (stereo not given in full), the Potency entry in test [1] and in test [2] was “inactive” throughout.
In the case of `CC1(C)O[C@]23C[C@H]1C[C@H](OC(=O)c1ccoc1)[C@]2(C)[C@@H](OC(=O)c1ccoc1)CCC3(C)O` (stereo not given in full), the Potency result in test [1] and in test [2] was “inactive” each time.
On to `O=C(C[C@@H]1C(C(=O)O)=CO[C@@H](O[C@@H]2O[C@H](CO)[C@@H](O)[C@H](O)[C@H]2O)/C1=C\CO)OCCc1ccc(O)c(O)c1`, for which the Potency entry in test [1] and in test [2] was “inactive” each time.
On to `CC(C)=CCC/C(C)=C/CO[C@@H]1O[C@H](CO[C@@H]2OC[C@](O)(CO)[C@H]2O)[C@@H](O)[C@H](O)[C@H]1O`, for which the Potency result in test [1] and in test [2] was “inactive” in each case.
In the case of `CC(C)CC(=O)OC1OC=C(CO[C@@H]2O[C@H](CO)[C@@H](O)[C@H](O)[C@H]2O)C2CC(O)C(O)(CO)C12` (stereo not given in full), the Potency entry in test [1] and in test [2] was “inactive” throughout.
For the compound `C[C@@H]1O[C@@H](O[C@H]2[C@H](OC(=O)[C@]34CCC(C)(C)C[C@H]3C3=CCC5[C@@]6(C)C[C@H](O)[C@H](O[C@@H]7O[C@H](CO)[C@@H](O[C@H]8OC[C@](O)(CO)[C@H]8O)[C@H](O)[C@H]7O)[C@@](C)(CO)C6[C@H](O)C[C@@]5(C)[C@]3(C)C[C@H]4O)OC[C@H](O)[C@@H]2O)[C@H](O)[C@H](O)[C@H]1O[C@@H]1OC[C@@H](O)[C@H](O[C@@H]2OC[C@](O)(CO)[C@H]2O)[C@H]1O` (stereo not given in full), the activity change, negative = inhibition in test [1] was 8.6% [at 11.2 µM]; in test [2], -7.49% [at 11.2 µM].
